Experimental data published in PubChem BioAssay (NCI).
About 83,000 compounds went through this panel and 20% of them were active in at least one assay; those are over-represented in the sample as a whole.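 Interpretation: 100, growth as untreated; towards 0, rising growth inhibition; 0, no net growth; 0 to -100, cell death. Compounds scoring below 10 were considered active.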 Active and inactive are the calls of the source.

How the values were obtained:
Experiment in all cases: NCI-60 one-dose screen, 48 h (100 = growth as untreated, 0 = no growth, -100 = all killed)
Conditions in all cases: 10 µM unless noted
[1] = system: SK-MEL-2 melanoma
[2] = system: EKVX NSCLC
[3] = system: SN12C renal
[4] = system: UO-31 renal
[5] = system: TK-10 renal
[6] = system: ACHN renal
[7] = system: CAKI-1 renal
[8] = system: A498 renal
[9] = system: CCRF-CEM leukemia
[10] = system: MOLT-4 leukemia

Measured: growth

CC(=O)Nc1ccc(-n2c(O)c(/C=N/NC(=O)Cc3ccccc3Nc3c(Cl)cccc3Cl)sc2=S)cc1
inactive: [1] 113% | [2] 100% | [3] 104% | [4] 84.1% | [5] 112% | [6] 99.1% | [7] 84.9% | [8] 97.1% | [9] 96.7% | [10] 94.2%

O=C(O)c1c(=O)cccc2ssc12
inactive: [1] 11.6% | [2] 11% | [3] 14.3% | [4] 21.7% | [7] 68.5%
active: [5] 4.78% | [6] 3.95% | [8] -76.8% | [9] 4.61% | [10] -23.3%

O=C(CCl)Oc1ccc(-c2ccccc2)c(Br)c1
inactive: [1] 104% | [2] 115% | [3] 109% | [4] 92.8% | [5] 105% | [6] 108% | [7] 98.5% | [8] 95% | [9] 118% | [10] 105%

Cc1ccc(-c2onc3c(=O)[nH]nc(-c4ccccc4)c23)cc1
inactive: [1] 25.6% | [2] 39% | [3] 37.4% | [4] 47.7% | [5] 55% | [6] 56.9% | [7] 33.9% | [8] 30% | [9] 20.5% | [10] 26%

COc1cc2nc(N3CCCC3)nc(Nc3ccccc3)c2cc1OC
active: [1] -52.5% | [3] -53.5% | [4] -53.5% | [6] -11.2% | [7] -19% | [9] -11.4% | [10] -24.7%
inactive: [2] 28.3% | [5] 16.5% | [8] 40.6%

COc1ccc(S(=O)(=O)N2CCCCCC2)cc1NC(=O)c1[nH]c(C)c2c1CCCCC2=O
inactive: [1] 43.4% | [2] 38.4% | [3] 36.9% | [4] 12.1% | [5] 15.3% | [6] 25.2% | [7] 12.7% | [9] 33.7% | [10] 30.6%
active: [8] -25.6%

CCOc1nc(-c2ccccc2)cc2c(O)c(C(=O)O)[nH]c(=O)c12
inactive: [1] 95.3% | [2] 98.2% | [3] 111% | [4] 87.1% | [5] 134% | [6] 100% | [7] 105% | [8] 119% | [9] 83% | [10] 92.4%

CN(C)CCN1C(=O)c2cccc3c(N)ccc(c23)C1=O
active: [7] -7.49% | [10] 1.9%
inactive: [1] 19.6% | [2] 30.5% | [3] 33.6% | [4] 26.8% | [5] 58.9% | [6] 12.8% | [8] 65.6% | [9] 10.5%

C#CC(F)(F)[C@]1(O)CC[C@H]2[C@@H]3CCC4=CC(=O)CCC4=C3[C@@H](c3ccc(C(C)=O)cc3)C[C@@]21C
inactive: [1] 99.4% | [3] 89.3% | [5] 114% | [6] 87.8% | [8] 79% | [10] 35.6%
active: [2] -60.6% | [4] -75% | [7] -31.9% | [9] -55.5%

C=C1c2nc3ccccc3n2C=C(c2ccc(OC)cc2)N1Cc1ccccc1
inactive: [1] 57.7% | [2] 62.6% | [3] 98.7% | [4] 54.6% | [5] 118% | [6] 96.2% | [7] 101% | [8] 69.7% | [9] 78.9% | [10] 71.5%

Cc1ccc(NS(=O)(=O)c2ccc(-c3cnc(C4CC4)o3)cc2)cc1C
active: [8] -15.8%
inactive: [1] 38.5% | [2] 27% | [3] 43.6% | [4] 38.5% | [5] 44% | [6] 40.7% | [7] 27.2% | [9] 23.5% | [10] 30.1%

Cc1c(/C=C/[N+](=O)[O-])ccc2c1[nH]c1ccccc12
inactive: [1] 93.5% | [2] 98.6% | [3] 99.7% | [4] 94.3% | [5] 93.2% | [6] 111% | [7] 102% | [8] 83.6% | [9] 87% | [10] 94.9%

CN(CCCCCl)P(=O)(OCc1ccc([N+](=O)[O-])o1)C(F)(F)c1ccc(CC(=O)NC[C@@H](O)/C=C\[C@@H](O)[C@H](CO)Cc2ccccc2)cc1 (stereo not given in full)
inactive: [1] 66.5% | [2] 99.3% | [3] 98.8% | [4] 88.9% | [5] 113% | [6] 94% | [7] 104% | [8] 83.8% | [9] 70.7% | [10] 93.5%

CCn1c(O)c(/C=N/NC(=O)C(C)c2ccc(CC(C)C)cc2)sc1=S (stereo not given)
inactive: [1] 40.3% | [2] 41.1% | [3] 38% | [4] 23.6% | [5] 56.5% | [6] 34.6% | [7] 35.1% | [8] 17.2% | [9] 12.9% | [10] 18.4%

CN1CCN(CCCOc2cccc3nc(Nc4cc(Cl)cc(Cl)c4)ccc23)CC1
active: [4] -15.8% | [6] -5.36% | [9] -40.7% | [10] -47.7%
inactive: [1] 86.9% | [2] 26.6% | [3] 36.1% | [5] 71.9% | [7] 30.7% | [8] 23.8%

O=S(=O)(Nc1ccc(OC(F)F)cc1)c1ccc(-c2cnc(C3CC3)o2)cc1
inactive: [1] 63.9% | [2] 61.7% | [3] 77.5% | [4] 60.2% | [5] 102% | [6] 79.4% | [7] 47.2% | [8] 16.9% | [9] 66.8% | [10] 50.1%

CCOc1cc2ncc(C#N)c(Nc3ccc(OCc4cccc(F)c4)c(Cl)c3)c2cc1NC(=O)CCCCC1CCSS1 (stereo not given)
inactive: [1] 94.3% | [2] 78.5% | [3] 88.6% | [4] 55.8% | [5] 92.2% | [6] 91.3% | [7] 72% | [8] 70.1% | [9] 78.9% | [10] 78.5%

COc1cc(/C=C/c2cc(/C=C/c3ccc(O)c(OC)c3)n(-c3c(C)cccc3C)c(=O)n2)ccc1O
inactive: [2] 17.7% | [3] 11.6% | [5] 27.4% | [7] 17.2%
active: [1] -6.04% | [4] 1.61% | [6] 6.48% | [8] -6.94% | [9] 7.03% | [10] 6.55%

NNCCc1ccc(NC(=O)CCCc2ccc(/C=C/C(=O)NO)cc2)cc1
inactive: [1] 52.4% | [2] 69.2% | [3] 55.8% | [4] 49.2% | [5] 76.5% | [6] 88.3% | [7] 93.6% | [8] 47% | [9] 16.5% | [10] 12.1%

COc1ccc(-c2nc3ccc(-c4nc5ccc(N6CCN(c7ccc(F)cc7)CC6)cc5[nH]4)cc3[nH]2)cc1OC
inactive: [1] 109% | [2] 99.6% | [3] 80.7% | [4] 89% | [5] 133% | [6] 62.3% | [7] 84.6% | [8] 98.3% | [9] 20.9% | [10] 27.9%

CCCOc1cc2ccccc2cc1C(=O)Nc1nc(NC)c2c(ccc3nccc32)[nH]1
active: [1] -60.8% | [2] -78.4% | [3] -71.7% | [4] -88.8% | [5] -65.8% | [6] -90.7% | [7] -63.8% | [8] -92% | [9] -30.2% | [10] -56.1%

O=C(COc1ccc(/C=C2\CSc3ccccc3C2=O)cc1)Nc1nccs1
active: [9] -66.1% | [10] -30%
inactive: [1] 83.5% | [2] 129% | [3] 95.2% | [4] 75.7% | [5] 85.5% | [6] 104% | [7] 87.5% | [8] 159%

CC1CCNC(C)C1 (stereo not given)
inactive: [1] 112% | [2] 107% | [3] 103% | [4] 93.2% | [5] 109% | [6] 106% | [7] 101% | [8] 106% | [9] 94.4% | [10] 116%

COc1cc(/C=C/C(=O)c2c(C)oc3nc[nH]c(=O)c23)cc(OC)c1OC
inactive: [1] 82.5% | [2] 61.9% | [3] 79.8% | [4] 63.2% | [5] 151% | [6] 74.7% | [7] 72.7% | [8] 93.4% | [9] 34% | [10] 68.4%

Nc1ccc(-c2cc3c(NCc4ccccc4)ncnc3s2)cc1
inactive: [1] 85.1% | [2] 57.9% | [3] 72.6% | [4] 58.5% | [5] 50.2% | [6] 52.7% | [7] 63.1% | [8] 52.6% | [9] 81.9% | [10] 83.7%

O=C1C=C(O)C(=O)C(CC2=C(O)C(=O)C=C(O)C2=O)=C1O
inactive: [1] 104% | [2] 102% | [3] 97.8% | [4] 94.6% | [5] 106% | [6] 97.5% | [7] 104% | [8] 86.6% | [9] 115% | [10] 104%

COc1ccc(-n2nc(C)c3c(Oc4ccc(NC(=O)Nc5c(Cl)cccc5Cl)cc4)ncnc32)cc1
inactive: [1] 106% | [2] 95.8% | [3] 101% | [4] 86.5% | [5] 110% | [6] 106% | [7] 95.3% | [8] 99.1% | [9] 95.5% | [10] 106%
